# Compound activity as filed in PubChem.
# TDP-43 yeast inh – rescues yeast growth from TDP-43 toxicity | Potency, µM (top dose mostly 46.1 µM), inactives show at the top dose growth rescue (activation), hits mostly activators | 1.8% of 410,000 active | TDP-43 expressing yeast growth rescue, BacTiter-Glo, 24 h; further: % of control where 0% means no effect; nearly all actives have a fitted effect of over 50% in size
#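 Galactose-induced TDP-43 yeast, OD600=0.02, compound pinned; 24 hr, 30 deg C; BacTiter-Glo luminescence for growth. Inhibitors of TDP-43 toxicity read as activators.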
# Abeta rescue – restores growth of yeast expressing A-beta42 peptide | yeast expressing A-beta42, growth rescue, OD600, 48 h; response scale: 0% DMSO, 100% iron-clioquinol control | Potency, µM (doses to about 46.1 µM), usual class: activators | 0.063% of 410,000 active | AID 1347071; further: nearly all actives have a fitted effect of over 55% in size
#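 Yeast growth medium received pinned compounds, then yeast cells expressing toxic A-beta were added; plates incubated at 30 C for 48 hr. Growth read as absorbance at 600 nm, normalized to DMSO and equimolar FeCl3 plus clioquinol controls.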
# aSyn rescue – inhibitors of alpha-synuclein toxicity in yeast. Yeast expressing alpha-synuclein, growth rescue, BacTiter-Glo, 24 h. Potency, µM (top dose mostly 46.1 µM), for the others: at the top dose growth rescue (activation), hits mostly activators. 0.14% of 370,000 active; further: % of control where 0% means no effect; nearly all actives have a fitted effect of over 65% in size
#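 Screening used galactose-induced yeast with toxic alpha-synuclein levels, exposed to compound for 24 hr at 30 deg C. Cell growth, read with BacTiter-Glo luminescence, gave the measured signal.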
# FUS suppressor – suppressors of FUS proteinopathy in yeast; S. cerevisiae FUS-expressing, growth rescue, OD600, 24 h; Potency, µM (top dose mostly 76.6 µM), hits mostly activators; 0.24% of 390,000 active; AID 1347120;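 further: plate controls were DMSO vehicle for no effect and reference control for full effect; nearly all actives have a fitted effect of over 55% in size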
#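 Absorbance at 600 nm, taken 24hr after compound addition, measured rescue of FUS-yeast growth at 30C. Induction used 2% galactose with seeding at OD 0.005. Controls: CP55940 from 92uM final, DMSO only.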
# Starred values were filed as active, the others as inactive; i = inactive; ? = inconclusive; . = no result shown; [ ] = remark or other dose. An excerpt weighted towards active compounds, which were near 2.1% of everything screened. The call rests on the fitted dose curve; in most records, active means well fitted curve in the direction sought with a large enough effect; inconclusive means small, poorly fitted or top-dose-only effect, or another doubt; inactive means no such curve, though single readings can be large; an effect the other way counts as inactive or inconclusive. Potency means the concentration at half of the fitted maximal effect.
SMILES,TDP-43 yeast inh,Abeta rescue,aSyn rescue,FUS suppressor
CCN(C[C@H]1N[C@@](C)(C(=O)OC)[C@H]2C(=O)N(Cc3ccccc3)C(=O)[C@@H]12)C(=O)Nc1ccccc1,-11%,i,?,i
COc1ccc(OC)c(/C=N/OC(=O)Nc2ccc(Cl)cc2)c1,18µM*,i,-15%,i
COc1ccc(-n2c(/C=C\c3ccccc3F)nc3ccccc3c2=O)c(OC)c1,35µM*,?,.,?
COc1cc(-n2c(=S)[nH]c3ccccc3c2=O)c(Cl)cc1Cl,?,i,-2%,i
Cc1ccc2c(c1)NP(=S)(Oc1ccccc1)N2 (stereo not given),35µM*,i,?,i
O=C1NC(=O)C(=Cc2ccccc2Oc2ccc(F)cc2)C(=O)N1,-13%,i,-4%,i
O=C(CN1CCOCC1)c1ccc2ccccc2c1,.,.,10%,.
COc1ccccc1N=Nc1ccc(N)c(C)c1,?,i,-7%,i
O=C(OCCCCN1C(=O)c2ccccc2C1=O)c1ccc(Br)o1,?,i,4%,i
CN1C(=O)C(=Cc2ccccc2Oc2ccc(Cl)c(F)c2)C(=O)N(C)C1=O,22µM*,i[9.22 µM],5%,i
CCC(=O)O[C@H]1CC[C@H]2[C@@H]3CCC4=CC(=O)CC[C@]4(C)[C@H]3CC[C@]12C,14µM*,i,1%,i
CSCCC(c1nnnn1-c1ccc2c(c1)OCCO2)N1CCC(n2c(=O)[nH]c3ccccc32)CC1 (stereo not given),12%,i,1%,25µM*
CC(C)CC(NC(=O)CCCNC(=O)CCC(=O)OC1O[C@H]2OC3(C)CC[C@H]4[C@H](C)CCC(C1C)C24OO3)C(=O)O (stereo not given in full),20µM*,i,-2%,i
COC(=O)c1ccc(N2C(=O)CC(N3CCC(O)(c4ccc(Br)cc4)CC3)C2=O)cc1 (stereo not given),6.3µM*,i,7%,i
c1ccc2sc(C3(N4CCCCC4)CCCCC3)cc2c1,.,.,4%,.
CC(C)C(=O)Nc1ccc([N+](=O)[O-])c(C(F)(F)F)c1,24%,i,0%,i
CCCNc1nc(-c2cc(C(=O)Nc3ccccc3)on2)cc(C(C)C)n1,18µM*,i,13µM*,i
CC(C)(C)C(=O)C(Oc1ccc(Cl)cc1)n1cncn1 (stereo not given),11µM*,i,?,i
CC(=O)O[C@H]1CC[C@@]2(C)C(=CC[C@@H]3[C@@H]2CC[C@]2(C)C(=O)CC[C@@H]32)C1,?,i,?,i
Cc1ccccc1CS(=O)(=O)Cc1ccc(C(=O)N2CCC3(CC2)OCCO3)o1,-7%,i,3%,i
CCOc1ccc(C(=O)Nc2cc(NC(=O)c3ccco3)ccc2OC)cc1Br,?,i,.,i
C=CCOC(=O)COc1cc(C)cc2oc(=O)c3c(c12)CCC3,14µM*,i,0%,?
O=C1CCN(C(=O)CCCn2c(=O)oc3ccccc32)CC1,2%,i,1%,i
N#Cc1ccccc1NC(=O)c1cccn(Cc2ccccc2)c1=O,22µM*,i,.,i
c1cc2c(cc1[C@H]1OCC3C1CO[C@@H]3c1ccc3c(c1)OCO3)OCO2 (stereo not given in full),11µM*,i,6%,?
Cc1ccc([C@H]2C[C@@H](O)[C@H](n3cc(COC(=O)c4ccccc4)nn3)CN2CC2CCCCC2)cc1,?,i,7%,i
O=P(Nc1cccc(Cl)c1)(Oc1ccccc1)Oc1ccccc1,-16%[1.82 µM],?,22µM*,i
